Among the test systems are NCI-H23 lung; HOP-62 NSCLC; NCI-H460 lung; HOP-92 NSCLC; NCI-H522 lung; A549/ATCC NSCLC; 786-0 renal; COLO 205 colon; DU-145 prostate; K-562 leukemia; MALME-3M melanoma; MDA-MB-231 breast; RXF 393 renal; SF-268 CNS; SF-295 CNS; SF-539 CNS; UACC-257 melanoma; M14 melanoma; NCI-H322M lung.
What all share (assay): NCI-60 one-dose screen, 48 h (100 = growth as untreated, 0 = no growth, -100 = all killed)
Settings in all cases: 10 µM unless noted

Compounds without any hit were thinned out: in the full panel of roughly 83,000, 20% have a hit.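 Negative percent growth values reflect cell death: -40 means 40% of the cells present at the start died, and -100 means all died.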 A number with no mark means an inactive call. Activity calls are given as the source filed them. The calls were made as follows: active = growth percent below 10; inactive = the rest.

In the case of `COc1cc(/C=C2\C(=O)Nc3ccc(Br)cc32)cc(OC)c1OC`, the growth is 63.5% in the test on NCI-H23 lung; 85.2% in the test on HOP-62 NSCLC; 73.3% in the test on NCI-H460 lung; 48.2% in the test with HOP-92 NSCLC; 47% in the test on NCI-H522 lung; -4.21% (active) in the test with A549/ATCC NSCLC. Moreover, the growth in the test on 786-0 renal is 84.9%; in the test on COLO 205 colon, 70.8%; in the test with DU-145 prostate it was 91.8%; with K-562 leukemia it was 32.6%; in the test on MALME-3M melanoma, 88.6%; with MDA-MB-231 breast, 65.5%. Further, the growth was -13.6% (active) in the test on RXF 393 renal; 84% in the test on SF-268 CNS; 68.6% in the test with SF-295 CNS; 85.6% in the test with SF-539 CNS; 17.2% in the test on UACC-257 melanoma; 79.2% in the test on M14 melanoma.

As to `N#Cc1c(-c2ccc(Cl)cc2)nc2c(c(-c3ccccc3)nn2-c2ccccc2)c1-c1ccc(O)cc1`, the growth is 49% with NCI-H23 lung; 70.8% with NCI-H322M lung; 49.9% with HOP-62 NSCLC; 25.1% in the test with NCI-H460 lung; 56.4% with HOP-92 NSCLC; 55.6% in the test on NCI-H522 lung. Besides, the growth in the test with A549/ATCC NSCLC was 41.9%; in the test with 786-0 renal, 17.7%; in the test on COLO 205 colon, 52.6%; in the test with DU-145 prostate it was 50.8%; in the test on K-562 leukemia, 8.36% (active); in the test on MALME-3M melanoma, 61.5%. Also, the growth with MDA-MB-231 breast is 36.5%; in the test on RXF 393 renal it was -27% (active); with SF-268 CNS it was 46.6%; in the test on SF-295 CNS it was 1.71% (active); in the test on SF-539 CNS it was 11.2%; in the test on UACC-257 melanoma, 85.2%. Besides, in the test on M14 melanoma, the growth was 38.3%.

On to `OC(COc1ccccc1Cl)CN1CCN(c2cccc(Cl)c2)CC1` (configuration not stated), for which the growth with NCI-H23 lung was 100%; with HOP-62 NSCLC it was 119%; in the test on NCI-H460 lung, 121%; in the test with HOP-92 NSCLC, 79.2%; in the test on NCI-H522 lung, 88.5%; in the test on A549/ATCC NSCLC it was 101%. Further, the growth in the test on 786-0 renal is 98.3%; with COLO 205 colon, 101%; with DU-145 prostate, 114%; in the test with K-562 leukemia it was 108%; in the test with MALME-3M melanoma it was 107%; in the test with MDA-MB-231 breast it was 89.3%. Besides, the growth was 118% in the test on RXF 393 renal; 105% in the test with SF-268 CNS; 105% in the test with SF-295 CNS; 101% in the test on SF-539 CNS; 93.4% with UACC-257 melanoma; 98.1% in the test on M14 melanoma.

For `O=C(CCc1nnc(-c2c(Cl)cccc2Cl)o1)c1nc2ccccc2[nH]1`, the growth was 61.9% with NCI-H23 lung; 76% in the test on NCI-H322M lung; 71.6% in the test with HOP-62 NSCLC; 77.3% in the test with NCI-H460 lung; 6.67% (active) in the test with HOP-92 NSCLC; 49.8% in the test with NCI-H522 lung. Also, the growth in the test with A549/ATCC NSCLC was 69.7%; in the test on 786-0 renal it was 73.8%; in the test with COLO 205 colon, 62.6%; in the test on DU-145 prostate it was 82.2%; in the test on K-562 leukemia, 2.22% (active); with MALME-3M melanoma, 79.3%. Besides, the growth with MDA-MB-231 breast is 38.3%; in the test on RXF 393 renal, 81.5%; in the test with SF-268 CNS, 68.1%; with SF-295 CNS, 59.5%; in the test with SF-539 CNS, 95.2%; in the test on UACC-257 melanoma, 78.6%. For the same molecule, the growth in the test with M14 melanoma was 55.8%.

In the case of `Cc1ccc(C(=O)NN2C(=O)CSC2c2ccc(Cl)cc2)cn1` (configuration not stated), the growth in the test with NCI-H23 lung was 84.1%; in the test with NCI-H322M lung, 119%; in the test on HOP-62 NSCLC, 82.2%; in the test on NCI-H460 lung, 101%; in the test on HOP-92 NSCLC, 71.1%; with NCI-H522 lung, 84.3%. Besides, the growth with A549/ATCC NSCLC is 100%; in the test with 786-0 renal, 107%; in the test on COLO 205 colon, 105%; with DU-145 prostate, 125%; in the test with K-562 leukemia, 89.8%; in the test with MALME-3M melanoma, 140%. For the same molecule, the growth was 88.8% in the test with MDA-MB-231 breast; 95.2% in the test with RXF 393 renal; 101% in the test on SF-268 CNS; 66.9% in the test with SF-295 CNS; 101% in the test on SF-539 CNS; 110% with UACC-257 melanoma. For the same molecule, in the test with M14 melanoma, the growth is 97.8%.

For `NS(=O)(=O)c1ccc(N=Nc2ccc(-c3nn4cc(-c5ccccc5)nc4s3)cc2)cc1`, the growth with NCI-H23 lung was 97.1%; in the test with NCI-H322M lung it was 103%; in the test on HOP-62 NSCLC, 83%; in the test with NCI-H460 lung, 113%; in the test on HOP-92 NSCLC, 105%; in the test on NCI-H522 lung it was 89.9%. Besides, the growth in the test on 786-0 renal is 94.6%; in the test with COLO 205 colon, 100%; in the test with DU-145 prostate, 108%; in the test on K-562 leukemia, 93.5%; in the test with MALME-3M melanoma, 105%; in the test with MDA-MB-231 breast it was 107%. Further, the growth with RXF 393 renal was 111%; in the test on SF-268 CNS it was 101%; with SF-295 CNS, 96.5%; in the test with SF-539 CNS it was 97.6%; in the test with UACC-257 melanoma, 99.8%; with M14 melanoma it was 96.6%.

Turning to `CC/C=C\C[C@@H](O)C/C=C1/C(=O)C=C[C@H]1C/C=C\CCCC(=O)OC`, the growth is 22.3% in the test on NCI-H23 lung; 12% in the test with NCI-H322M lung; -31.6% (active) in the test on HOP-62 NSCLC; -33.2% (active) in the test on NCI-H460 lung; 22.9% in the test with HOP-92 NSCLC; -67.7% (active) with NCI-H522 lung. Also, the growth was -16.6% (active) in the test with A549/ATCC NSCLC; 30.5% in the test with 786-0 renal; 28.7% in the test on DU-145 prostate; 2.65% (active) with K-562 leukemia; 10.4% in the test on MALME-3M melanoma; -16.8% (active) in the test with RXF 393 renal. Further, the growth in the test with SF-268 CNS is 0.223% (active); with SF-295 CNS, 80.9%; in the test with SF-539 CNS it was 10.4%; in the test with UACC-257 melanoma it was 56.5%; in the test on M14 melanoma it was -1.62% (active).

Take `Cc1cc2[nH]c(=O)c3c4ncccc4cn3c2cc1C`: the growth in the test on NCI-H23 lung is 70%; with NCI-H322M lung, 29.9%; in the test on HOP-62 NSCLC, 59%; in the test on NCI-H460 lung, -33.9% (active); in the test with HOP-92 NSCLC it was 83.3%; in the test on NCI-H522 lung it was -23.7% (active). In addition, the growth with A549/ATCC NSCLC is 49.8%; in the test on 786-0 renal, 7.03% (active); in the test on COLO 205 colon, 14.8%; in the test on DU-145 prostate, 35.6%; in the test on K-562 leukemia, 3.34% (active); in the test on MALME-3M melanoma, 70.1%. Besides, the growth was 28.8% in the test on MDA-MB-231 breast; 18.1% with RXF 393 renal; 41.7% in the test on SF-268 CNS; -14.7% (active) in the test with SF-295 CNS; 26.7% with SF-539 CNS; 108% in the test on UACC-257 melanoma. Besides, the growth in the test with M14 melanoma was 67.3%.
